Assay outcomes from PubChem.
A selection: hits, their analogues and other compounds. The true share with any hit is near 3.4%.
FBW7 activator = human FBW7 E3 ligase activation, primary screen | normalized activity (activation), % at 26.1 µM | AlphaScreen FBW7–phospho-cyclin E peptide binding, activator screen | Q969H0 | 650,000 compounds, 0.13% hits; in the data active = normalized activity above about 1.9%;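 also: purified mutant Fbw7 with reduced substrate affinity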
Target sequence (Q969H0 whole entry, looked up): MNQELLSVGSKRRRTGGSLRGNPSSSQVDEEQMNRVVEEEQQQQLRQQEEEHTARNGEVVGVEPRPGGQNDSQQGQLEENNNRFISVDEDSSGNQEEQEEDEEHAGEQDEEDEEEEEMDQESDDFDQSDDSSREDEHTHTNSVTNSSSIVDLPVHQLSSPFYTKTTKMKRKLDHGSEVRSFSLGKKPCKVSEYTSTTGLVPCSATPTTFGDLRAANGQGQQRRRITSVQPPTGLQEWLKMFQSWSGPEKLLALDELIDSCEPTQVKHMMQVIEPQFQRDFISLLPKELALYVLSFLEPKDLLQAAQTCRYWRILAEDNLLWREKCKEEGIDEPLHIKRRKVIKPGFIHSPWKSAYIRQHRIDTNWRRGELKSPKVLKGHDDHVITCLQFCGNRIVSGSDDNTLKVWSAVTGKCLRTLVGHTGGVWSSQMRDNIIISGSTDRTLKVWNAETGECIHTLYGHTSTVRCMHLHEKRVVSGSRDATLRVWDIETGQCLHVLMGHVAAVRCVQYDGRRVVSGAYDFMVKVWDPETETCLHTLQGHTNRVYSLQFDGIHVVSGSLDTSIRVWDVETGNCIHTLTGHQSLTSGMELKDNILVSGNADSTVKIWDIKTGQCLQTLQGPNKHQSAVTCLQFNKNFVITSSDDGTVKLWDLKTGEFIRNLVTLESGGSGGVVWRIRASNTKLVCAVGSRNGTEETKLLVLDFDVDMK
GPR151 activ = human GPR151 activation; Q8TDV0; PathHunter beta-arrestin GPR151 cells, luminescence; activation, % at 11.2 µM; 650,000 compounds, 1% hits; AID 1508602; in the data active = activation above about 4.9%
MITF primary = human MITF inhibition, primary screen | O75030 | AlphaScreen MITF homodimerization, bead proximity signal | 650,000 compounds, 0.91% hits | AID 1259374 | inhibition, % at 2.6 µM; in the data active = inhibition above about 50%
TEAD-YAP inh = TEAD-YAP interaction inhibition; HEK-TIYL cells, TEAD-Gal4/YAP UAS-luciferase luminescence; inhibition, % at 9.12 µM; 640,000 compounds, 1.4% hits; in the data active = inhibition above about 32%
GPR151 conf act = human GPR151 activation, confirmation screen; shares compounds with GPR151 activ; GPR151 PathHunter beta-arrestin cells, luminescence, 90 min; % of EA-reagent control over plate median; activation, % at 11.2 µM; 6,700 tested, under 10 active; AID 1508609;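 active = mean percent activation across replicates above the confirmation screen cutoff of 4.91%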
GPR119 counter = counter-screen for GPR151 activators: effect on human GPR119; activation, % at 11.2 µM; shares compounds with GPR151 activ; AID 1508611; GPR119 PathHunter beta-arrestin cells, luminescence, 90 min; 0 = compound-well median, 100 = enzyme-acceptor control; 6,700 compounds, 0.3% hits;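 active = mean percent activation in the counterscreen above 29.09%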;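 also: counterscreen on off-target GPR119 to flag nonselective hits from the GPR151 activator screen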
A number is an active result.

Results for Nc1cccc(-c2cc(C(=O)O)c3cc(Br)ccc3n2)c1 ?
FBW7 activator: inactive; GPR151 activ: 6.7; MITF primary: inactive; TEAD-YAP inh: inactive; GPR151 conf act: inactive; GPR119 counter: inactive

Results for Cc1cccc(NC(=O)Cc2ccc3c(c2)OCO3)n1 ?
FBW7 activator: inactive; GPR151 activ: inactive; MITF primary: inactive; TEAD-YAP inh: inactive

How did O=[N+]([O-])c1c(Oc2ccc(Cl)cc2)ccc2nsnc12 do in these assays?
FBW7 activator: inactive; GPR151 activ: 5.3; MITF primary: inactive; TEAD-YAP inh: inactive; GPR151 conf act: inactive; GPR119 counter: inactive

What do the screens show for `COc1ccc(-c2cc3nc(C)c(C)c(Cl)n3n2)cc1`?
FBW7 activator: inactive; GPR151 activ: inactive; MITF primary: inactive; TEAD-YAP inh: inactive

What do the screens show for `O=C(NCc1ccccc1)c1cnc2cc(-c3cn[nH]c3)ccn12`?
FBW7 activator: inactive; GPR151 activ: 6.2; MITF primary: inactive; TEAD-YAP inh: inactive; GPR151 conf act: inactive; GPR119 counter: inactive

Results for CCN(CC)C(=O)COc1ccc2c(C)c(C)c(=O)oc2c1C ?
FBW7 activator: inactive; GPR151 activ: inactive; MITF primary: inactive; TEAD-YAP inh: inactive

What do the screens show for `O=C(CCS(=O)(=O)c1ccc(Cl)cc1)NCc1ccc(F)cc1`?
FBW7 activator: inactive; GPR151 activ: inactive; MITF primary: inactive; TEAD-YAP inh: inactive

Results for CC(C)(CO)NC(=O)C1COc2ccccc2O1 (configuration not stated) ?
FBW7 activator: inactive; GPR151 activ: inactive; MITF primary: inactive; TEAD-YAP inh: inactive

Results for O=C(CN(c1ccccc1)S(=O)(=O)c1ccccc1)N1CCOCC1 ?
FBW7 activator: inactive; GPR151 activ: inactive; MITF primary: inactive; TEAD-YAP inh: inactive

How did O=C(N/N=C\c1ccc(F)cc1)c1ccccn1 do in these assays?
FBW7 activator: inactive; GPR151 activ: inactive; MITF primary: inactive; TEAD-YAP inh: inactive

What do the screens show for `Clc1ccc(CSc2nnnn2-c2ccccc2)cc1`?
FBW7 activator: inactive; GPR151 activ: inactive; MITF primary: inactive; TEAD-YAP inh: inactive

Results for CCOc1ccc(C(C)NC(=O)c2ccc(OC)cc2)cc1 (configuration not stated) ?
FBW7 activator: inactive; GPR151 activ: 6.2; MITF primary: inactive; TEAD-YAP inh: inactive; GPR151 conf act: inactive; GPR119 counter: inactive

What do the screens show for `COc1ccc(/C=N\NC(=O)COc2c(C)cccc2C)cc1OC`?
FBW7 activator: inactive; GPR151 activ: 9.9; MITF primary: inactive; TEAD-YAP inh: inactive; GPR151 conf act: inactive; GPR119 counter: inactive

What do the screens show for `CN(C)c1ccc(-c2ccc(OC3CCN(S(C)(=O)=O)CC3)cc2)cn1`?
FBW7 activator: inactive; GPR151 activ: inactive; MITF primary: inactive; TEAD-YAP inh: inactive

How did CC(=O)N1CCC(Oc2ccc(C(=O)NCCc3ccccc3)cc2)CC1 do in these assays?
FBW7 activator: inactive; GPR151 activ: inactive; MITF primary: inactive; TEAD-YAP inh: inactive

What do the screens show for `CC/C(C)=N/NC(=O)c1ccc(C(=O)N/N=C(\C)CC)cc1`?
FBW7 activator: inactive; GPR151 activ: 8.3; MITF primary: inactive; TEAD-YAP inh: inactive; GPR151 conf act: inactive; GPR119 counter: inactive

Results for CCOC(=O)c1ccc(NC(=O)c2cn(CCC#N)nc2-c2ccc(F)cc2)cc1 ?
FBW7 activator: inactive; GPR151 activ: inactive; MITF primary: inactive; TEAD-YAP inh: inactive

What do the screens show for `CCn1c(SCC(=O)Nc2nc3c(s2)CCCC3)nnc1C1CC1`?
FBW7 activator: inactive; GPR151 activ: inactive; MITF primary: inactive; TEAD-YAP inh: inactive

Results for Cc1c(NC(=S)NC(=O)c2oc3ccccc3c2C)cccc1-c1nc2ccccc2s1 ?
FBW7 activator: inactive; GPR151 activ: 10; MITF primary: inactive; TEAD-YAP inh: inactive; GPR151 conf act: inactive; GPR119 counter: inactive

How did COCC(=O)N(Cc1cc2cc(C)ccc2nc1Cl)C1CCCC1 do in these assays?
FBW7 activator: inactive; GPR151 activ: inactive; MITF primary: inactive; TEAD-YAP inh: inactive

What do the screens show for `COc1ccc(CCNC(=O)c2cnc(Nc3nccc4ccccc34)s2)cc1`?
FBW7 activator: inactive; GPR151 activ: 5.8; MITF primary: inactive; TEAD-YAP inh: inactive; GPR151 conf act: inactive; GPR119 counter: inactive

What do the screens show for `O=C(c1ccc(CS(=O)(=O)Cc2ccc(F)cc2)o1)N1CCCCC1`?
FBW7 activator: inactive; GPR151 activ: 5.3; MITF primary: inactive; TEAD-YAP inh: inactive; GPR151 conf act: inactive; GPR119 counter: inactive

How did Nc1nc(NCc2nc3ccccc3[nH]2)cc(-c2csc3ccccc23)n1 do in these assays?
FBW7 activator: inactive; GPR151 activ: 5.6; MITF primary: inactive; TEAD-YAP inh: inactive; GPR151 conf act: inactive; GPR119 counter: inactive

How did CC(=O)c1ccc(NC(=O)C(C)(C(F)(F)F)C(F)(F)F)cc1 do in these assays?
FBW7 activator: inactive; GPR151 activ: inactive; MITF primary: inactive; TEAD-YAP inh: inactive

What do the screens show for `O=C(CCN1C(=O)/C(=C\c2cccs2)SC1=S)N1CCCC1`?
FBW7 activator: inactive; GPR151 activ: 6.0; MITF primary: inactive; TEAD-YAP inh: inactive; GPR151 conf act: inactive; GPR119 counter: inactive

How did COc1ccc(NC(=O)COc2ccc(C)cc2C)c(OC)c1 do in these assays?
FBW7 activator: inactive; GPR151 activ: 7.9; MITF primary: inactive; TEAD-YAP inh: inactive; GPR151 conf act: inactive; GPR119 counter: inactive

What do the screens show for `CCOc1ccc(S(=O)(=O)N(CC(=O)NCCSc2ccccc2)c2ccccc2)cc1`?
FBW7 activator: inactive; GPR151 activ: 5.7; MITF primary: inactive; TEAD-YAP inh: inactive; GPR151 conf act: inactive; GPR119 counter: inactive

What do the screens show for `CC(=O)Nc1ccccc1NC(=O)C/C(C)=N/NC(=O)c1ccncc1`?
FBW7 activator: inactive; GPR151 activ: inactive; MITF primary: inactive; TEAD-YAP inh: inactive

What do the screens show for `CCCCn1c(C)nc2c(sc3nc4c(cc32)COC(C)(C)C4)c1=O`?
FBW7 activator: inactive; GPR151 activ: 9.0; MITF primary: inactive; TEAD-YAP inh: inactive; GPR151 conf act: inactive; GPR119 counter: inactive

How did CCC(=O)Oc1cc2c(C(=O)OC(C)C)c(C)oc2cc1Br do in these assays?
FBW7 activator: inactive; GPR151 activ: 8.2; MITF primary: inactive; TEAD-YAP inh: inactive; GPR151 conf act: inactive; GPR119 counter: inactive

How did CCOc1ccc(CCNC(=O)CN2C(=O)c3ccccc3C2=O)cc1OCC do in these assays?
FBW7 activator: inactive; GPR151 activ: inactive; MITF primary: inactive; TEAD-YAP inh: inactive

Results for Cc1ccc(-c2nn(CC(=O)NCc3ccccc3)c(=O)c3ccccc23)cc1 ?
FBW7 activator: inactive; GPR151 activ: 5.1; MITF primary: inactive; TEAD-YAP inh: inactive; GPR151 conf act: inactive; GPR119 counter: inactive

Results for COc1ccc(Cl)cc1NC(=O)c1cc(CC(C)C)on1 ?
FBW7 activator: inactive; GPR151 activ: inactive; MITF primary: inactive; TEAD-YAP inh: inactive
